# ± gives the standard deviation of the averaged measurements. Over roughly 33,000 sequences, “E-score (rank enrichment, -0.5 to 0.5)” has its median near -0.0068; the highest 2% begin near 0.24. The sample holds the highest values, similar sequences and a random draw of the others, so the mix is not that of the screen.
# Test system: muMax20 (Max(13-93) K31hArg/K57hArg, M65Nle)
# Assay: PBM 8-mer E-score (E-score (rank enrichment, -0.5 to 0.5)); higher = stronger preferential binding
# Description: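 Protein binding microarray (universal PBM chip covering all 10-mers in fixed probe flanks) with chemically synthesized human Max(13-93) bHLH-LZ analogs (not full-length Max) bearing noncanonical residues (hArg, Tha, Aib, Nle at 65) and aromatic Cys staples. Read-out per 8-mer (and its reverse complement): E-score (rank-based enrichment, -0.5 to 0.5) and Z-score of median probe intensity.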
row,Sequence,PBM 8-mer E-score
1,CGCATAAC,0.153 ± 0.039
2,ATGCGCAT,0.295 ± 0.03
3,GTTTCAAA,0.162 ± 0.01
4,CCTCGACA,-0.0844 ± 0.042
5,ACCATTAA,0.348 ± 0.021
6,AATTACAA,0.209 ± 0.066
7,GATTTCAA,-0.0671 ± 0.11
8,AAATACTA,0.193 ± 0.081
9,AATAAAGA,0.18 ± 0.015
10,AAAAGTAT,0.249 ± 0.044
11,ACTATGCT,0.231 ± 0.07
12,AATGACAA,0.241 ± 0.033
13,AGTGTAGG,0.0989 ± 0.087
14,CATCCGGC,-0.291 ± 0.032
15,ACGTTTAT,0.0742 ± 0.017
16,AATTAACA,0.244 ± 0.008
17,CAGATCTC,-0.176 ± 0.038
18,GCGGCTGA,-0.177 ± 0.019
19,ATTAAAAG,0.119 ± 0.073
20,CATGGTTA,0.103 ± 0.0075
21,GCGAACCC,-0.0615 ± 0.025
22,CTATATTC,0.262 ± 0.052
23,CATGCCAA,0.158 ± 0.078
24,AAACGGCC,0.294 ± 0.093
25,CACAAATA,0.185 ± 0.02

row,Sequence,PBM 8-mer E-score
1,AGCACTAG,0.0808 ± 0.12
2,CAAGGATA,0.00143 ± 0.082
3,GTTATATA,0.25 ± 0.023
4,CAACAGAG,-0.088 ± 0.056
5,GAAACAAC,0.00284 ± 0.071
6,AAAGCATT,0.1 ± 0.0071
7,CTTGTTTA,0.0457 ± 0.0082
8,ATAATTTG,0.167 ± 0.077
9,TCCCCGCA,-0.0761 ± 0.035
10,GCATTTAA,0.0477 ± 0.11
11,AGTGTGAA,0.254 ± 0.011
12,AACATAAA,0.168 ± 0.035
13,ATAACGTA,0.24 ± 0.0069
14,ATATATGG,0.258 ± 0.028
15,CATAGCAC,0.258 ± 0.0042
16,AACAAGTT,0.0361 ± 0.093
17,GCGAAGCA,0.0453 ± 0.032
18,AAGTGTAA,-0.0103 ± 0.021
19,ATTATGTC,0.066 ± 0.23
20,CTAGATTA,0.104 ± 0.021
21,GATGATTA,0.0475 ± 0.008
22,ACATGTAA,0.249 ± 0.034
23,AAGTCTTC,0.0741 ± 0.052
24,ATTTGTCA,0.123 ± 0.0081
25,CAACAAAA,0.0937 ± 0.037

row,Sequence,PBM 8-mer E-score
1,AAAAAGCA,0.218 ± 0.046
2,CTCAGTGC,-0.224 ± 0.0089
3,CACATGCG,0.172 ± 0.11
4,TTATAAAA,0.235 ± 0.043
5,AGGTCCTA,-0.128 ± 0.083
6,GATGCGTA,0.0917 ± 0.02
7,ATATTCAT,0.287 ± 0.04
8,ACCGAGAA,-0.187 ± 0.0095
9,ATACGTGA,0.068 ± 0.019
10,ACGTGTAC,0.233 ± 0.056
11,AAATATTG,0.138 ± 0.0027
12,GGTTTCAA,0.0825 ± 0.073
13,CGGTACAC,-0.0567 ± 0.015
14,AATCCGAC,0.0325 ± 0.024
15,AAGAGCTA,0.12 ± 0.045
16,AACACGTA,0.218 ± 0.0095
17,ACGACACA,-0.0466 ± 0.022
18,ATGTATCG,0.213 ± 0.065
19,CATGGTAG,0.0279 ± 0.022
20,ATGCCTGG,-0.0874 ± 0.034
21,AATGCGAT,0.019 ± 0.029
22,ACACGTAC,0.137 ± 0.036
23,ATCTGGAG,-0.0378 ± 0.089
24,CAGAACTA,-0.169 ± 0.18
25,ACTGGCTA,-0.11 ± 0.0093

row,Sequence,PBM 8-mer E-score
1,AAAAACGA,0.297 ± 0.0076
2,AGCCGATG,-0.155 ± 0.04
3,GGTGGATA,-0.0515 ± 0.1
4,AATACATA,0.255 ± 0.074
5,GACAAATA,0.0845 ± 0.063
6,GACACATA,0.139 ± 0.071
7,AATGCATT,0.348 ± 0.072
8,AACAAGAT,0.22 ± 0.029
9,CAAAGATG,0.0977 ± 0.0035
10,AACGTGTA,0.2 ± 0.026
11,CACATGGC,0.269 ± 0.088
12,CTTTTCAC,0.311 ± 0.078
13,TATGAGGA,-0.0378 ± 0.11
14,CAAAAATA,0.176 ± 0.0026
15,CTAACTAA,0.00786 ± 0.039
16,CTAATGTA,0.1481 ± 0.0014
17,AATGTCAT,0.0752 ± 0.093
18,CTCCCGAC,-0.0892 ± 0.047
19,ATATGCCG,0.0671 ± 0.1
20,GATGTGTA,0.17 ± 0.024
21,GCAAGGCA,0.0264 ± 0.067
22,ACATAATG,0.231 ± 0.099
23,AATTAAAG,0.108 ± 0.13
24,GTGAGCGA,-0.125 ± 0.059
25,ACCATGTG,0.359 ± 0.078

row,Sequence,PBM 8-mer E-score
1,CAAACACA,0.181 ± 0.095
2,AATTATTA,0.309 ± 0.036
3,CTACTAAC,0.237 ± 0.013
4,CACCAGGG,-0.137 ± 0.034
5,AACCATTA,0.269 ± 0.0088
6,CGCCGACC,-0.14 ± 0.057
7,CACTGCAC,-0.0231 ± 0.055
8,CCCGCACG,-0.0959 ± 0.058
9,CCGATGGA,-0.246 ± 0.043
10,GCTTATTA,0.1783 ± 0.0012
11,AATGGATC,-0.167 ± 0.0063
12,TAAATCAA,0.261 ± 0.01
13,AAGATGAG,-0.0108 ± 0.035
14,AAGGCCGG,-0.243 ± 0.084
15,GTTGTTTA,0.32 ± 0.063
16,AACGTGCT,0.0241 ± 0.0069
17,CTAATATC,0.214 ± 0.06
18,CCCACCCC,0.258 ± 0.018
19,CTTTAGGC,-0.158 ± 0.011
20,TTAAGGAA,0.0354 ± 0.0092
21,CACATGAA,0.219 ± 0.014
22,AAAAATGG,0.153 ± 0.002
23,ATAGAGCC,-0.106 ± 0.093
24,CTGTTTGA,0.143 ± 0.011
25,AATTTTCG,0.0133 ± 0.1

row,Sequence,PBM 8-mer E-score
1,GTCCAGGA,-0.157 ± 0.032
2,AACGAATT,0.236 ± 0.0088
3,CATGTCTC,0.256 ± 0.015
4,ATTATACA,0.174 ± 0.083
5,ATTAATCC,0.154 ± 0.022
6,GGTTACAC,0.151 ± 0.076
7,GTACCATA,0.0347 ± 0.038
8,AAGGATAT,0.247 ± 0.062
9,TAAAAGTA,0.189 ± 0.074
10,ATTACGGA,0.0432 ± 0.041
11,AAAGTGTA,0.12 ± 0.1
12,CCCAGAGC,-0.115 ± 0.017
13,AACTACAA,0.0818 ± 0.066
14,ACAACCAT,0.29 ± 0.03
15,ACCACATA,0.0727 ± 0.0036
16,ATAATTAC,0.22 ± 0.074
17,CTATGTGC,0.175 ± 0.034
18,ATAAATAG,0.167 ± 0.075
19,AAAAGGGT,0.017 ± 0.098
20,AAAAATTT,0.164 ± 0.0071
21,GAAAACCC,0.11 ± 0.0093
22,CTCCCAGC,-0.118 ± 0.04
23,ACCTATGA,-0.136 ± 0.034
24,AAAATATA,0.21 ± 0.055
25,CCCACCCA,0.269 ± 0.099

row,Sequence,PBM 8-mer E-score
1,AGTTTATA,0.266 ± 0.0043
2,TGCTGGAA,-0.0216 ± 0.063
3,CCGTGATC,-0.311 ± 0.027
4,CTATATTA,0.199 ± 0.042
5,AGGCGCGG,-0.125 ± 0.07
6,ATAAGAAT,0.165 ± 0.04
7,ATGCGCAC,-0.00186 ± 0.029
8,CTAACGCC,-0.0238 ± 0.038
9,TAAAACCA,0.131 ± 0.048
10,ACACGCGC,0.0651 ± 0.19
11,ACAAAGCG,0.0741 ± 0.0089
12,CCTCAGTA,-0.184 ± 0.019
13,ATCATAAT,0.288 ± 0.047
14,CCGACGTC,-0.172 ± 0.09
15,CTAGTAAC,0.196 ± 0.0053
16,GAAACATA,0.249 ± 0.1
17,AATGAAAT,0.0911 ± 0.04
18,GCTTTTCA,0.0793 ± 0.013
19,ACTAATAT,0.199 ± 0.0057
20,GCACGTAC,-0.051 ± 0.064
21,AGAGCAAT,-0.0507 ± 0.013
22,ATACAACC,-0.0691 ± 0.073
